# In PubChem BioAssay:
# For some of these results: Entries with a potency or affinity are not part of this list. Active and inactive are the calls of the source.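 How the source made its calls, unless noted: active means primary screen inhibitor hit that blocks the TRPC4 channel at some tested dose, yielding a dose curve; inactive means the rest.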
# How the values were obtained:
# [1] = test system: TRPC4 beta (transient receptor potential cation channel C4), mouse; test: activators of mouse TRPC4 channel, confirmation, cell-based, Fluo4 calcium, HEK293 TRPC4beta/mu-opioid, duplicates, 10 µM (AID 2426;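 active means fluorescence ratio normalized to control raised more than 50% in primary screen plus both repeat runs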); conditions: Fluo4 calcium fluorescence, at 10 µM; hits give high values
# [2] = test system: transient receptor potential cation channel C4 beta (TRPC4), mouse; test: activators of mouse TRPC4 channel, confirmation, cell-based, second round, Fluo4, HEK293 TRPC4beta/mu-opioid, 1 µM (AID 2461;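 active means primary screen active and over 50% activation in each of two duplicate runs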); conditions: Fluo4 calcium fluorescence, at 1 µM; hits give high values
# [3] = test system: TRPC4 (transient receptor potential cation channel C4 beta), mouse; test: positive allosteric modulators of mouse TRPC4, confirmation, cell-based, second round, Fluo-4, HEK293 TRPC4beta/mu-opioid, 1 µM (AID 2554;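 active means primary screen hit whose fluorescence ratio, in both repeats, exceeds the weak agonist control mean by 3 SD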); conditions: DAMGO EC20, Fluo-4 calcium flux, at 1 µM; hits give high values
# [4] = test system: TRPC4 beta (transient receptor potential cation channel C4), mouse; test: positive allosteric modulators of mouse TRPC4, confirmation, cell-based, Fluo-4, HEK293 TRPC4beta/mu-opioid (AID 2555;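 active means primary screen hit whose calcium fluorescence ratio, in both repeats, exceeds the weak agonist control mean by 3 SD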); conditions: DAMGO EC20, Fluo-4 calcium flux, at 10 µM; hits give high values
# [5] = biological target: Short transient receptor potential channel 4 (Mus musculus) (UniProt Q9QUQ5); test: inhibitors of mouse TRPC4 channel, confirmation, cell-based, Fluo4, HEK293 TRPC4beta/mu-opioid (AID 2636;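 active means calcium signal cut by more than 3 SD below the full-agonist control yet still positive, in both repeats and the earlier primary screen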); conditions: DAMGO, Fluo4 calcium flux, at 10 µM; hits give high values
# Sequence of Short transient receptor potential channel 4 (Mus musculus) (Q9QUQ5 whole entry, looked up): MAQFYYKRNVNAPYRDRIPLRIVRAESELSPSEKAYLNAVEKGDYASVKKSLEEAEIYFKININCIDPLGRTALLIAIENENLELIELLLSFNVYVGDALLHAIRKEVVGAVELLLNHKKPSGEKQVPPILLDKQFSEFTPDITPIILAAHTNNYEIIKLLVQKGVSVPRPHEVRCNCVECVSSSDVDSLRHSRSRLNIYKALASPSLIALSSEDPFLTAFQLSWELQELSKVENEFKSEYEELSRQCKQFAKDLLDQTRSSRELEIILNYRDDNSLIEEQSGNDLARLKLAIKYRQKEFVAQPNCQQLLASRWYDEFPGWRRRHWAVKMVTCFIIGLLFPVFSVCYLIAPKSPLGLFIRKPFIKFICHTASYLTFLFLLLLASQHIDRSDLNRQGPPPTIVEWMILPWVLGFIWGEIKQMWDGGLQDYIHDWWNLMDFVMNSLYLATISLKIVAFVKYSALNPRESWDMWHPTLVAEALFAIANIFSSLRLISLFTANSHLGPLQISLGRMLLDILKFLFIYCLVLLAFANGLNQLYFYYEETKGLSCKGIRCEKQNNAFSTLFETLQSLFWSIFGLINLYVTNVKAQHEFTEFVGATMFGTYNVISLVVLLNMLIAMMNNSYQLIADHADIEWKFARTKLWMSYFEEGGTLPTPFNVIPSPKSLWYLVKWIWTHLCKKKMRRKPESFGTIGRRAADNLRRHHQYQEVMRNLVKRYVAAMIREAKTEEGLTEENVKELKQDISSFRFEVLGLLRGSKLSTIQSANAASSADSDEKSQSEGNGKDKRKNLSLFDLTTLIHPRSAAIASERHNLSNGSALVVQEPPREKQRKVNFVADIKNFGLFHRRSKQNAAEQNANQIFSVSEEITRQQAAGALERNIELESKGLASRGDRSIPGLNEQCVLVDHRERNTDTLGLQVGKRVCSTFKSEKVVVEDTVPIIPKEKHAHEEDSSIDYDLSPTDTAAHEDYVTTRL
# [6] = biological target: Short transient receptor potential channel 4 (Mus musculus) (UniProt Q9QUQ5); test: inhibitors of mouse TRPC4 channel, confirmation, cell-based, second round, Fluo4, HEK293 TRPC4beta/mu-opioid, 1 µM (AID 2637;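 active means calcium signal ratio cut to more than 3 SD under the fully stimulated control mean yet still positive, in both repeats and the primary screen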;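 on inhibition: percent of integrated ratio relative to wells lacking test compound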); conditions: Fluo4 calcium flux, DAMGO, at 1 µM; hits give high values
# [7] = biological target: Short transient receptor potential channel 4 (Mus musculus) (UniProt Q9QUQ5); test: mouse TRPC4 channel activators, dose response, cell-based, HEK293 TRPC4/mu-opioid, Fluo-4 calcium (AID 434937;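 active means primary screen activator hit with a dose response curve and TRPC4 channel activation at any tested dose; inactive means no activation, no dose response, or not a primary hit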)
# [8] = biological target: Short transient receptor potential channel 4 (Mus musculus) (UniProt Q9QUQ5); test: TRPC4 positive allosteric modulators, dose response, cell-based, HEK293 TRPC4/mu-opioid, Fluo-4 calcium, EC20 DAMGO (AID 434941;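 active means earlier screen potentiator hit that boosts the TRPC4 ion channel at some dose, with a dose response; inactive means no potentiation, no dose response, or not a prior hit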;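 further: calcium entry triggered by an EC20 dose of DAMGO at the co-expressed mu-opioid receptor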)
# [9] = biological target: Short transient receptor potential channel 4 (Mus musculus) (UniProt Q9QUQ5); test: mouse TRPC4 channel inhibitors, dose response, cell-based, HEK293 TRPC4/mu-opioid, Fluo-4 calcium (AID 434942)
# [10] = biological target: Short transient receptor potential channel 6 (Mus musculus) (UniProt Q61143); test: inhibition of mouse TRPC6 channel, confirmation, selectivity assay for TRPC4 inhibitor project, cell-based, HEK293, membrane potential dye, duplicate (AID 434948;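 active means active in primary screen and both duplicates, each dropping signal beyond three positive-control SD with fluorescence still positive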); conditions: HEK293 TRPC6, membrane potential dye fluorescence, at 10 µM, stimulated with maximal-effect acetylcholine; hits give high values
# Sequence of Short transient receptor potential channel 6 (Mus musculus) (Q61143 whole entry, looked up): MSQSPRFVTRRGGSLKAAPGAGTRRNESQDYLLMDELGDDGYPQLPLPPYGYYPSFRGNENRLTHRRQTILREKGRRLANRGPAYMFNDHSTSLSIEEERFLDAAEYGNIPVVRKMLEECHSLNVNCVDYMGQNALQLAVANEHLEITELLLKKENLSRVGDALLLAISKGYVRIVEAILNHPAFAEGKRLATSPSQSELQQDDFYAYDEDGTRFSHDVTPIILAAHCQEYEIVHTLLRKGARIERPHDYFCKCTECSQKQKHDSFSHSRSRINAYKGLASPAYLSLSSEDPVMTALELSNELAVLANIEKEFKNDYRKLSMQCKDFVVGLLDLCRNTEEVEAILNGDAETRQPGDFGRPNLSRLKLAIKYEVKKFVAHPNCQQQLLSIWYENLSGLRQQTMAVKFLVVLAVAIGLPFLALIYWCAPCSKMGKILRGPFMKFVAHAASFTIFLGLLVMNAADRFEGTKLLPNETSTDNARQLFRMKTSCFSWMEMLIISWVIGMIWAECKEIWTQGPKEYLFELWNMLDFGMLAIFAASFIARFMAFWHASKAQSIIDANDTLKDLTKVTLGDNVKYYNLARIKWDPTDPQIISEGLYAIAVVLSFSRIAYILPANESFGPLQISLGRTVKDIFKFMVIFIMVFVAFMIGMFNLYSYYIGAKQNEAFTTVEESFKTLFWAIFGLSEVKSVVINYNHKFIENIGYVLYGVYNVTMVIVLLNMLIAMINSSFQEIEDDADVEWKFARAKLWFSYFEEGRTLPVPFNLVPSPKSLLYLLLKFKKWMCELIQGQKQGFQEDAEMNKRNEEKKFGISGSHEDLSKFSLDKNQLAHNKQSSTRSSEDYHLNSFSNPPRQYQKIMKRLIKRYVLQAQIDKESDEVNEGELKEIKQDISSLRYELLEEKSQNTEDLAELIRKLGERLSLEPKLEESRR
# [11] = biological target: Short transient receptor potential channel 6 (Mus musculus) (UniProt Q61143); test: activation of mouse TRPC6 channel, confirmation, selectivity assay for TRPC4 activator project, cell-based, HEK293, membrane potential dye, duplicate (AID 434950;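 active means membrane potential signal rise above negative control mean plus 3 SD in both duplicates, also active in the earlier TRPC4 screen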); conditions: HEK293 TRPC6, membrane potential fluorescence, at 10 µM; hits give high values
# [12] = biological target: Short transient receptor potential channel 6 (Mus musculus) (UniProt Q61143); test: TRPC6 potentiation by TRPC4 potentiator hits, confirmation, selectivity assay for TRPC4 potentiator project, HEK293 cells, membrane potential dye, duplicate (AID 434952;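 active means compound raising the membrane signal above positive-control mean plus 3 SD in both repeats, and a primary screen hit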); conditions: HEK293 TRPC6, membrane potential dye fluorescence, at 10 µM, maximal acetylcholine added after compound; hits give high values
# [13] = biological target: Short transient receptor potential channel 4 (Mus musculus) (UniProt Q9QUQ5); test: calcium flux activators in TRPC4/5HT1a cells, counter-screen for TRPC4 activator project, cell-based, second counter screen, HEK293 TRPC4/5HT1a, Fluo-4 (AID 434977;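 active means calcium signal rise above buffer-control mean plus 5 SD in both duplicates, and also a hit in the primary screen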); conditions: Fluo-4 calcium flux, at 10 µM; hits give high values
# [14] = calcium flux inhibitors in TRPC4/5HT1a cells, confirmation, counter-screen for TRPC4 inhibitor project, cell-based, second counter screen, HEK293 TRPC4/5HT1a, Fluo-4 (AID 434978;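 active means primary screen active whose calcium signal fell more than 3 SD beyond the full-serotonin control mean in both duplicate plates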;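 on outcome: serotonin given first at submaximal then at maximal dose after compound preincubation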); conditions: Fluo-4 calcium flux, at 10 µM, serotonin added to trigger calcium flux; hits give high values
# [15] = test system: TRPC4 (mouse), co-expressed with 5HT1a in HEK293; test: calcium flux potentiators in TRPC4/5HT1a cells, confirmation, counter-screen for TRPC4 potentiator project, cell-based, second counter screen, HEK293 TRPC4/5HT1a, Fluo-4 (AID 434979;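 active means signal rise over 3 SD above mean of control wells given weak agonist, in both repeats and first screen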); conditions: Fluo-4 calcium flux, at 10 µM, serotonin added at its EC20 dose; hits give high values
# [16] = calcium flux activation in mu-opioid HEK293 cells, confirmation, counter-screen for TRPC4 activator project, cell-based, HEK293 mu-opioid receptor line (AID 449723;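 active means hit in primary screen, with calcium signal over 5 SD above buffer well mean in both duplicates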;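 further: counter screen cells carry the mu-opioid receptor alone and lack TRPC4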); conditions: Fluo-4 calcium fluorescence, at 10 µM; hits give high values
# [17] = calcium flux enhancement in mu-opioid HEK293 cells, confirmation, counter-screen for TRPC4 allosteric potentiator project, cell-based, HEK293 mu-opioid receptor line (AID 449724;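 active means calcium signal rise more than 3 SD above the low-dose agonist control mean, in both duplicate plates and the primary screen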); conditions: Fluo-4 calcium flux, at 10 µM, compound added before EC20 DAMGO stimulus; hits give high values
compound,measurement,setting,value
Cc1ccc(-n2c(SCc3cc(=O)n4ccsc4n3)nnc2-c2cccnc2)c(C)c1,outcome,[1],inactive
same,outcome,[2],inactive
same,outcome,[3],inactive
same,outcome,[4],inactive
same,outcome,[5],inactive
same,outcome,[6],inactive
same,outcome,[7],inactive
same,outcome,[8],inactive
same,outcome,[9],inactive
same,outcome,[10],inactive
same,outcome,[11],inactive
same,outcome,[12],inactive
same,outcome,[13],inactive
same,outcome,[14],inactive
same,outcome,[15],inactive
same,outcome,[16],inactive
same,outcome,[17],inactive
COc1ccc(OC)c(NC(=O)COC(=O)Cc2ccc(-c3ccccc3)cc2)c1,outcome,[1],inactive
same,outcome,[2],inactive
same,outcome,[3],inactive
same,outcome,[4],inactive
same,outcome,[5],inactive
same,outcome,[6],inactive
same,outcome,[7],inactive
same,outcome,[8],inactive
same,outcome,[9],inactive
same,outcome,[10],inactive
same,outcome,[11],inactive
same,outcome,[12],inactive
same,outcome,[13],inactive
same,outcome,[14],inactive
same,potentiation,[15],31.8% (active)
same,outcome,[16],inactive
same,outcome,[17],inactive
Cc1ccc(-c2nn(-c3ccccc3)cc2C(=O)Nc2ccc(C(=O)O)cc2)cc1,outcome,[1],inactive
same,outcome,[2],inactive
same,outcome,[3],inactive
same,outcome,[4],inactive
same,outcome,[5],inactive
same,outcome,[6],inactive
same,outcome,[7],inactive
same,outcome,[8],inactive
same,outcome,[9],inactive
same,outcome,[10],inactive
same,outcome,[11],inactive
same,outcome,[12],inactive
same,outcome,[13],inactive
same,outcome,[14],inactive
same,outcome,[15],inactive
same,outcome,[16],inactive
same,outcome,[17],inactive
O=C(NCc1cccs1)C12CC3CC(CC(C3)C1)C2,outcome,[1],inactive
same,outcome,[2],inactive
same,outcome,[3],inactive
same,outcome,[4],inactive
same,outcome,[5],inactive
same,outcome,[6],inactive
same,outcome,[7],inactive
same,outcome,[8],inactive
same,outcome,[9],inactive
same,outcome,[10],inactive
same,outcome,[11],inactive
same,outcome,[12],inactive
same,outcome,[13],inactive
same,outcome,[14],inactive
same,outcome,[15],inactive
same,outcome,[16],inactive
same,outcome,[17],inactive
CCCCN(C)CCNC(=O)c1ccc(Cn2c(=S)[nH]c3ccc(Br)cc3c2=O)cc1,outcome,[1],inactive
same,outcome,[2],inactive
same,outcome,[3],inactive
same,potentiation,[4],16% (active)
same,outcome,[5],inactive
same,outcome,[6],inactive
same,outcome,[7],inactive
same,outcome,[8],inactive
same,outcome,[9],inactive
same,outcome,[10],inactive
same,outcome,[11],inactive
same,outcome,[12],inactive
same,outcome,[13],inactive
same,outcome,[14],inactive
same,potentiation,[15],33.5% (active)
same,outcome,[16],inactive
same,outcome,[17],inactive
Cc1cc(/C=N/NC(=O)c2cccc([N+](=O)[O-])c2)c(C)n1-c1ccc(Cl)cc1Cl,outcome,[1],inactive
same,outcome,[2],inactive
same,outcome,[3],inactive
same,outcome,[4],inactive
same,inhibition,[5],88% (active)
same,inhibition,[6],58% (active)
same,outcome,[7],inactive
same,outcome,[8],inactive
same,outcome,[9],inactive
same,outcome,[10],inactive
same,outcome,[11],inactive
same,outcome,[12],inactive
same,outcome,[13],inactive
same,inhibition,[14],35.8% (active)
same,outcome,[15],inactive
same,outcome,[16],inactive
same,outcome,[17],inactive
CC(C)CN(C(=O)COC(=O)COc1ccc2ccccc2c1)c1c(N)n(Cc2ccccc2)c(=O)[nH]c1=O,outcome,[1],inactive
same,outcome,[2],inactive
same,outcome,[3],inactive
same,outcome,[4],inactive
same,outcome,[5],inactive
same,outcome,[6],inactive
same,outcome,[7],inactive
same,outcome,[8],inactive
same,outcome,[9],inactive
same,outcome,[10],inactive
same,outcome,[11],inactive
same,outcome,[12],inactive
same,outcome,[13],inactive
same,outcome,[14],inactive
same,potentiation,[15],14.7% (active)
same,outcome,[16],inactive
same,outcome,[17],inactive
CSc1ccc(/C=N\NC(=O)CC(=O)NC(C)C)cc1,outcome,[1],inactive
same,outcome,[2],inactive
same,outcome,[3],inactive
same,outcome,[4],inactive
same,outcome,[5],inactive
same,outcome,[6],inactive
same,outcome,[7],inactive
same,outcome,[8],inactive
same,outcome,[9],inactive
same,outcome,[10],inactive
same,outcome,[11],inactive
same,outcome,[12],inactive
same,outcome,[13],inactive
same,outcome,[14],inactive
same,outcome,[15],inactive
same,outcome,[16],inactive
same,outcome,[17],inactive
